ClpP mod = qHTS Assay for Activators of ClpP | ATP-dependent Clp protease proteolytic subunit (Bacillus subtilis (strain 168)), P80244 | purified B. subtilis ClpP, FRET peptide cleavage, 20 min | Potency, µM (titrated, usually from 57.5 µM) | 340,000 compounds, 1.9% hits | AID 651965, 2013; active = well fitted falling curve with a large enough effect; inconclusive = small, poorly fitted or top-dose-only effect; inactive = no such curve, though single readings can be large or run the other way; note: the source files actives as falling curves though it sought activators and does not explain the sign; nearly all actives have a fitted effect of over 65% in size
Target sequence (P80244 whole entry, looked up): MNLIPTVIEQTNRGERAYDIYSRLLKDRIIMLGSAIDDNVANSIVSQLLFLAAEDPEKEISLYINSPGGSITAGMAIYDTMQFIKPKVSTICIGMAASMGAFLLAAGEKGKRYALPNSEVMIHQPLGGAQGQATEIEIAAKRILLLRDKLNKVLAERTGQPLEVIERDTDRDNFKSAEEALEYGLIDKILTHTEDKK
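Purified B. subtilis ClpP, 10 microg/mL final in Tris/HCl pH8 with KCl, BSA, glycerol and Tween-20, cleaved an Abz/nitrotyrosine-quenched decapeptide. Fluorescence (ex 320, em 430) was read at 0 and 20 min at room temperature. Delta was normalized to 5.8 microM ADEP and DMSO/no-enzyme controls.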
PINK1 expr mod = modulators of PINK1 expression | PINK1 immunofluorescence, high-content cytometry, 24 h | Potency, µM (series often up to 76.6 µM), most hits filed as activators | 410,000 compounds, 0.2% hits | AID 624263; active = well fitted activation curve with a large enough effect; inconclusive = small, poorly fitted or top-dose-only effect; cell line not stated here; note: nearly all actives have a fitted effect of over 65% in size
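PINK1 protein, normally rapidly degraded, was detected by immunofluorescence after 24 hour compound treatment of a stable cell line. Titration data (5 concentrations) came from laser-scanning cytometry, with CCCP-treated wells as controls.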
Sfp PPTase inh = blocks B. subtilis Sfp PPTase activity. Biochemical Sfp PPTase activity, qHTS. AID 1490. Potency, µM, most hits filed as inhibitors. Q9F4F7. 310,000 compounds, 3.5% hits;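 note: the enzyme is Sfp with the accession as filed and its product quenches rhodamine fluorescence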
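Buffer: 50 mM Hepes-Na pH 7.6, 10 mM MgCl2, 0.01% Nonidet P-40, 0.01% BSA. Enzyme 15 nM, pre-exposed to compound 15 min; substrates then added and fluorescence change tracked over 30 min.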
Epigenetic derep = regulators of epigenetic silencing causing reporter derepression in mouse cells. murine LDR cells, GFP reporter derepression, 30 h. Potency, µM (series often up to 53.9 µM), usual class: activators. 280,000 compounds, 0.2% hits. AID 1865; note: nearly all actives have a fitted effect of over 60% in size
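In this reporter-derepression format, murine cells bearing a silenced integrated CMV-GFP locus incubate with test compound (30 h, 37 C), then are washed and imaged; fluorescent objects of 20–120 um count as induced cells.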
VP16 counter = Gal4-VP16 reporter inhibition counter-screen. Drosophila S2 Gal4-VP16 UAS-luciferase, luminescence, 20 h. 310,000 compounds, 3.5% hits. AID 2546. Potency, µM (highest dose often 53.6 µM), actives largely listed as inhibitors;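 note: Gal4-VP16 expression switched on by copper sulfate through the metallothionein promoter; nearly all actives have a fitted effect of over 50% in size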
RORgamma inh = blocks mouse ROR gamma transcriptional activity; AID 2551; Potency, µM (highest dose often 53.6 µM), most hits filed as inhibitors; P51450; 310,000 compounds, 5.4% hits; Drosophila S2 Gal4-RORgamma UAS-luciferase reporter, 20 h; note: nearly all actives have a fitted effect of over 60% in size
Target sequence (P51450 whole entry, looked up, the tested form may be a part): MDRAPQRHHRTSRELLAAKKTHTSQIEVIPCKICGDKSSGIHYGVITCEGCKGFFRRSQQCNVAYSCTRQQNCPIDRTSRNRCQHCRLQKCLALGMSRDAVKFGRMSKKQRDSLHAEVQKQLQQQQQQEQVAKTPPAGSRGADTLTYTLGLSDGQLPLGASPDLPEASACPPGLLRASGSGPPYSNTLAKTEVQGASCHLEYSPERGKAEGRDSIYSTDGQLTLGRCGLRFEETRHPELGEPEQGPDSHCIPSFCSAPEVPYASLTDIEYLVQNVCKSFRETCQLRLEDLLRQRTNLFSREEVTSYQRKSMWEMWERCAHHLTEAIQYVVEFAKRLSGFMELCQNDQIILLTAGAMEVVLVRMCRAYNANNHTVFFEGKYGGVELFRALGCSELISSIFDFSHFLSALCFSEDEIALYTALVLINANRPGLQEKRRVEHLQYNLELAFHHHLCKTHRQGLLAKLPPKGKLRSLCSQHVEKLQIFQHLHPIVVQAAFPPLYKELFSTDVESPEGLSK
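A Gal4/UAS one-hybrid system in insect cells: metallothionein-promoter Gal4–ROR gamma fusion plus Photinus luciferase reporter. Copper sulfate 700 uM final, 20 hr ambient incubation, luminescent detection after 10 min with reagent.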
Numbers stand for hits; i = inactive; ? = inconclusive; nt = no result shown; [ ] = another dose, or the depositor's remark. A selection: hits, their analogues and other compounds. The true share with any hit is near 8.1%. Unless noted, calls come from the whole dose curve; as a rule, active = well fitted curve in the direction sought with a large enough effect; inconclusive = small, poorly fitted or top-dose-only effect, or another doubt; inactive = no such curve, though single readings can be large; an effect the other way counts as inactive or inconclusive.

SMILES | ClpP mod | PINK1 expr mod | Sfp PPTase inh | Epigenetic derep | VP16 counter | RORgamma inh
COc1ccc(/C=N/Nc2cc(=O)n(C)c(=O)n2C)cc1OC | i | i | 89µM | i | i | i
CS(=O)(=O)N1CCN(C(=O)c2cc(-c3cccs3)nc3ccccc23)CC1 | 11µM | i | i | i | i | i
COc1cc(OC)c(NC(=O)N2CCCn3nc(C)cc32)cc1Cl | i | i | nt | i | nt | nt
Cc1ccsc1C=Nc1ccc(O)cc1 | i | i | ? | ? | ? | 10µM
Cc1ccc2c(c1)-c1nc(-c3ccc(Cl)cc3)cc(-c3coc4ccccc4c3=O)c1CO2 | i | i | nt | i | nt | nt
Cc1ccc(O)c(-c2n[nH]c3c2C(c2ccccc2F)N(Cc2ccco2)C3=O)c1 (centres undefined) | i | i | nt | i | nt | nt
CC(=O)Nc1scc(C)c1-c1nc2ccccc2s1 | nt | i | i | i | 8.91µM | 1.12µM
Cc1ccc(CSc2ncc(Cl)c(C(=O)Nc3sc4c(c3C(N)=O)CCCC4)n2)cc1 | i | i | nt | ? | nt | nt
CCc1ccccc1NS(=O)(=O)c1ccc2[nH]cc(C(=O)N(CC)Cc3ccccc3)c(=O)c2c1 | i | i | nt | i | nt | nt
CC1(C)Cc2nc3sc4c(SCC(=O)O)ncnc4c3cc2CO1 | i | i | i | i | 14µM | 8.9µM
O=C1CC[C@@H](C(=O)NCC2Cc3cc(Cl)cc(-c4ccc5[nH]ccc5c4)c3O2)N1 (some centres undefined) | nt | i | nt | nt | nt | nt
CCOc1ccc2oc(C(=O)NCc3nc4ccccc4[nH]3)c(C)c2c1 | 35µM | i | i | nt | i | i
COc1ccc(NC(=O)C23CC4CC(C2)CC(n2cnc(Br)n2)(C4)C3)c(OC)c1 | i | i | i | i | i | 5.6µM
CCc1cccc(NS(=O)(=O)c2ccc3c(c2)N(CC(=O)OC)C(=O)CS3)c1 | i | i | nt | i | nt | nt
Cc1nc2sc(C)c(C)c2c(=O)o1 | i | i | 20µM | i | i | ?
COc1ccc(CN2CCC3C=CCC(C(=O)O)C3C2=O)cc1OC (centres undefined) | nt | nt | i | nt | i | i
CCn1ccnc1CN(C)Cc1cn(-c2cccc(C)c2)nc1-c1cccc(F)c1 | i | i | 45µM | i | 16µM | 1.6µM
COCCCNC(=S)N/N=C/c1cccc(OC)c1O | nt | i | i | i | 1.6µM | 0.63µM
c1ccc(-c2cc3ccccc3[nH]2)cc1 | i | i | i | nt | ? | i
CCOC(=O)Cn1c(=O)n(C2CCCCC2)c2nc(-c3ccc(CC)cc3)nc(C(N)=O)c21 | ? | i | nt | i | nt | nt
Cc1ccnc2c(Cl)cccc12 | i | nt | nt | nt | nt | nt
Cc1nn2c(Nc3ccccc3)c3c(nc2c1-c1ccccc1)CCC3 | ? | i | i | i | 5µM | 2.8µM
CCOc1ccc(-c2csc(NNC3=NCCCCC3)n2)cc1 | nt | i | 10µM | i | i | ?
CCOc1ccc(NC(=O)c2ccc3c(c2)c(C)c(C)n3Cc2ccc(F)cc2)cc1 | ? | i | nt | i | nt | nt
Cc1ccc(-n2[nH]c(C)c(/C=N/n3c(C)nc4ccccc4c3=O)c2=O)cc1 | i | ? | i | i | ? | 18µM
SMILES | ClpP mod | PINK1 expr mod | Sfp PPTase inh | Epigenetic derep | VP16 counter | RORgamma inh
CN(Cc1ccco1)c1ccnc(-c2ccoc2)n1 | nt | i | 50.1µM | i | i | i
Cc1csc2nc(COc3ccccc3NC(=O)c3ccccc3Cl)cc(=O)n12 | i | i | nt | ? | nt | nt
CCc1ccc(S(=O)(=O)c2nnn3c2nc(N(C)Cc2ccccc2)c2cc(Cl)ccc23)cc1 | ? | i | nt | i | nt | nt
O=C(CSc1nnc(-c2ccccc2)o1)c1cccc([N+](=O)[O-])c1 | i | i | nt | i | nt | nt
N[C@H](Cc1ccc(O)c(O)c1)C(=O)O | nt | nt | ? | i | i | i[10 µM]
CCOC(=O)C1=C(C)NC(=S)NC1c1ccsc1 (centres undefined) | i | i | i | i | ? | 11.2µM
CCC(=O)NC(Cc1ccccc1)c1ccc2c(c1)OCCCO2 (centres undefined) | 22µM | i | i | i | i | i
CCOC(=O)CN1C(c2ccccc2O)Nc2ccc(Br)cc2C1c1ccccc1 (centres undefined) | i | i | i | i | 7.1µM | i
O=C(CN1C(=O)c2ccccc2C1=O)NC1CCS(=O)(=O)C1 (centres undefined) | i | i | nt | nt | nt | nt
COc1ccc(Cl)cc1-n1nnc(-c2nsc(NC(=O)c3ccccc3Cl)n2)c1C | i | i | nt | i | nt | nt
COC(=O)c1coc(-c2ccc(C)cc2)c1C(=O)OC | i | i | i | i | i | i
CCCCCCCCOc1ccccc1C(=O)Nc1ccc(C(=O)OCC[N+](C)(CC)CC)cc1 | nt | nt | 40µM | nt | i | i
COc1ccc(Cl)cc1NC(=O)Cn1c(=O)n(Cc2ccco2)c(=O)c2cccnc21 | i | i | nt | i | nt | nt
Oc1ccccc1C(Nc1nccs1)c1ccc2cccnc2c1O (centres undefined) | nt | i | i | i | 5µM | ?
Cc1nc(C)n(CC(=O)NCC2Cc3cc(-c4cccc(OC(F)(F)F)c4)ccc3O2)n1 (centres undefined) | nt | i | nt | nt | nt | nt
CC(=O)Oc1ccc(/C=C/c2nc3ccccc3c(=O)o2)cc1 | nt | i | i | nt | ? | i
Cc1ccccc1NC(=S)N(Cc1cccs1)C1CCCCC1 | nt | i | i | i | i | 13µM
CN(C)c1ccc(-c2nnc(-c3ccccc3F)o2)cc1 | i | i | i | nt | ? | 11.2µM
CN(C)c1ccc(C(=S)NCc2ccco2)cc1 | i | i | 14.1µM | i | 7.94µM | 3.98µM
COc1ccc(OC)c(NC(=S)N2c3ccccc3CC2C)c1 (centres undefined) | i | i | i | nt | i | i
Cc1ccc(S(=O)(=O)NNC(=S)NCCc2ccccc2)cc1 | i | i | i | i | ? | 11µM
Cc1ccc(S(=O)(=O)c2c(N)n(Cc3ccco3)c3nc4ccccc4nc23)cc1C | 11µM | i | 35µM | i | i | i
CCCN(c1ccc(C(C)C)cc1)S(=O)(=O)c1ccc2c(c1)CCN2C(=O)CC | i | i | nt | i | nt | nt
COc1cc(OC)c(Nc2nc3ccc(C)cc3n3nnnc23)cc1Cl | i | i | nt | i | nt | nt
N#Cc1c(/N=C/c2ccccc2)oc(-c2ccccc2)c1-c1ccccc1 | 35µM | i | i | i | i | i
SMILES | ClpP mod | PINK1 expr mod | Sfp PPTase inh | Epigenetic derep | VP16 counter | RORgamma inh
Cc1ccc2oc(=O)c3cnn(CC(=O)N4CCN(c5ccccc5F)CC4)c3c2c1 | i | i | nt | i | nt | nt
COc1cc(OC)c2nc(-c3cc4c(c(OC)c3)OCCN(C(=O)C(C)c3n[nH]c(=O)c5ccccc35)C4)cc(C)c2c1 (centres undefined) | nt | i | nt | nt | nt | nt
CCc1ccc(OCC(=O)N/N=C(\C)c2ccc(-n3ccnc3)cc2)cc1 | i | i | i | i | i | ?
COc1ccc(NC(=S)NC(=O)/C=C/c2ccco2)cc1 | nt | i | i | i | i | i
COCCn1c(=S)[nH]c2ncccc2c1=O | i | i | i | i | i | i
CC(C)Cc1nc2cc(NS(=O)(=O)N(C)C)cc(C(=O)N3CC4(C)CC3CC(C)(C)C4)c2n1C (centres undefined) | nt | i | nt | nt | nt | nt
CCn1c(Cc2cccc3ccccc23)nnc1SCC(=O)Nc1nccs1 | i | i | i | i | ? | 14µM
COc1ccc(NC(=O)NCc2cccn2C)c(OC)c1 | i | i | i | i | i | i

Bioassay records deposited in PubChem by National Center for Advancing Translational Sciences (NCATS).
